# According to PubChem BioAssay (EPA / NIEHS):
# Values joined by “and” are separate entries in the source; they are usually repeats but may differ in a detail not shown here. Identical values can stand only once. Some structures have more than one record in an assay (separate samples or runs), and their calls can disagree. Active and inactive are the calls of the source. Rule for the calls: active = hit-call score of the fitted dose curve at least 0.9, where 1 is the maximum; inactive = score below 0.9.
# Key:
# [1] = ATG_CRE_CIS: Attagene CIS-FACTORIAL HepG2 Assay for human cAMP Responsive Element (CRE) binding protein 3 (AID 2282926); details: HepG2 CRE cis-reporter, Attagene multiplexed mRNA; actives raise or lower the signal
# Summary of the method: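 Transfected HepG2 were treated for 24 hours, then RNA was extracted and reporter cDNA amplified with sequence-specific primers. Labelled fragments were separated by capillary electrophoresis, and the CRE signal was fitted bidirectionally with DMSO as baseline.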
# [2] = target: CCAAT/enhancer-binding protein beta (Homo sapiens) (UniProt P17676); assay: ATG_C_EBP_CIS: Attagene CIS-FACTORIAL HepG2 Assay for human CCAAT/Enhancer Binding Protein (C/EBP) beta (AID 2282927); details: HepG2 Attagene cis-factorial transcription factor reporter; actives raise or lower the signal
# CCAAT/enhancer-binding protein beta (Homo sapiens), sequence (P17676 whole entry, looked up): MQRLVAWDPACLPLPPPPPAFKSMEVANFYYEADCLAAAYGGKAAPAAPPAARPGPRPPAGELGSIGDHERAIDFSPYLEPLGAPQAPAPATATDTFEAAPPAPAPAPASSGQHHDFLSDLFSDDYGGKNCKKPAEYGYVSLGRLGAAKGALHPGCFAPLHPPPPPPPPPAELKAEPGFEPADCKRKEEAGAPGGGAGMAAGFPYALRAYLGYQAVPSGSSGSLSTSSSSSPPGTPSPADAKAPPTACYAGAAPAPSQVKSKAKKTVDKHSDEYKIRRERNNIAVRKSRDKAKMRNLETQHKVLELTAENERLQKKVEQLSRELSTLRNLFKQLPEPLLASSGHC
# Summary of the method: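 Endogenous transcription factor activity in human liver HepG2 cells is inferred from induction of a CEBPB-linked reporter mRNA. Exposure lasts 24 h; activity is fitted in both directions relative to DMSO.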
# [3] = ATG_CMV_CIS: Attagene CIS-FACTORIAL HepG2 Assay for human CMV (Internal Marker) (AID 2282928); details: HepG2 CMV promoter reporter, transcription factor profiling; actives raise or lower the signal;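 note: endpoint acts as a background internal control marker rather than a target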
# Summary of the method: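 Cell system: HepG2, transiently transfected multiple reporter units under cis promoters. Exposure: 24 h. Detection: RT-PCR, FAM labeling, HpaI digestion, capillary electrophoresis. Analysis: bidirectional, DMSO baseline.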
# [4] = target: Aryl hydrocarbon receptor (Homo sapiens) (UniProt P35869); assay: ATG_Ahr_CIS: Attagene CIS-FACTORIAL HepG2 Assay for human Aryl Hydrocarbon Receptor (Ahr) (AID 2282930); details: HepG2 AhR cis-factorial reporter transcription; actives raise or lower the signal
# Aryl hydrocarbon receptor (Homo sapiens), sequence (P35869 whole entry, looked up): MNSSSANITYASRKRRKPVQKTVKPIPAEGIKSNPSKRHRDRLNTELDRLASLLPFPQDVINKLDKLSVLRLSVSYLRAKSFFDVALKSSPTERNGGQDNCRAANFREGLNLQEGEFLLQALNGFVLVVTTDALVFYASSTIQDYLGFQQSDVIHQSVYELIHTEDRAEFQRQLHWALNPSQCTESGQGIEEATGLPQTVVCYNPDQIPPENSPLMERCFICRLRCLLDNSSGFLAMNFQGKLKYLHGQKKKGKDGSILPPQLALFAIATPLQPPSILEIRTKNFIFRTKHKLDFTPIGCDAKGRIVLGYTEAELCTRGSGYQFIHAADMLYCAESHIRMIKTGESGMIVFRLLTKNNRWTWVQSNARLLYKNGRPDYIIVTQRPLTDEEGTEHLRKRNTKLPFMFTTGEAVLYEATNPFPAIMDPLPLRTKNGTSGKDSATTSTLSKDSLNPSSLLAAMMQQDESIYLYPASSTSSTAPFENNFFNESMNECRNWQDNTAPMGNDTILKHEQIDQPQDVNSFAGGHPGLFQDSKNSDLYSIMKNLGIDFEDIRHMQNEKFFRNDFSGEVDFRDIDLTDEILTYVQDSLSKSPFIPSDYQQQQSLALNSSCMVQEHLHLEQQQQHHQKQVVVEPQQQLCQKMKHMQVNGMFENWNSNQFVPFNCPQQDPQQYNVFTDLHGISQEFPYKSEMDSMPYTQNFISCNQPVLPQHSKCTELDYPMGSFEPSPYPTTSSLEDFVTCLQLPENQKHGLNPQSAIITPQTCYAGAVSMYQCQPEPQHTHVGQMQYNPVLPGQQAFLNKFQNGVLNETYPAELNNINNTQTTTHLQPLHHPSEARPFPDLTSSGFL
# Summary of the method: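 Transient MRTU transfection of HepG2 → 24 h compound exposure → total RNA, oligo(dT) RT → PCR, 6-FAM extension, HpaI cut → CE fluorescence. DMSO = baseline; bidirectional curve fit.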
# [5] = ATG_AP_1_CIS: Attagene CIS-FACTORIAL HepG2 Assay for human Activator Protein 1 (AP-1) (AID 2282931); details: HepG2 Attagene cis-factorial AP-1 reporter mRNA; actives raise or lower the signal
# Summary of the method: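 Reporter transcripts were measured 24 h after dosing by RT-PCR and capillary electrophoresis of fluorescent fragments. Cells: HepG2 carrying transfected cis-regulated reporter constructs reading endogenous factor activity. Gain or loss fitted against DMSO.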
# [6] = ATG_AP_2_CIS: Attagene CIS-FACTORIAL HepG2 Assay for human Activator Protein 2 (AP-2) (AID 2282932); details: HepG2 AP-2 cis-reporter, Attagene transcription factor profiling; actives raise or lower the signal
# Summary of the method: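 HepG2, transient MRTU transfection, cis-regulated reporters; 24 h compound exposure; RNA isolated, RT-PCR, 6-FAM labelling, HpaI digest, CE fluorescence. DMSO = negative control/baseline, bidirectional fit.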
# [7] = ATG_BRE_CIS: Attagene CIS-FACTORIAL HepG2 Assay for human Bone Morphogenetic Protein (BMP) Response Element (BRE) (AID 2282933); details: HepG2 BMP response element reporter, Attagene transcription factor profiling; actives raise or lower the signal
# Summary of the method: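 A HepG2 multiplex reporter system measured inducible reporter mRNA 24 h post-dosing. Detection: RT-PCR, 6-FAM primer extension, HpaI digestion, capillary electrophoresis. Activity fitted bidirectionally relative to DMSO.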
# [8] = target: Retinoic acid receptor alpha (Homo sapiens) (UniProt P10276); assay: ATG_DR5_RAR_CIS: Attagene CIS-FACTORIAL HepG2 Assay for human Retinoic Acid Receptor Alpha (RARE), DR5 submotif (AID 2282934); details: HepG2 Attagene cis-factorial RARE DR5 reporter, mRNA; actives raise or lower the signal
# Retinoic acid receptor alpha (Homo sapiens), sequence (P10276 whole entry, looked up): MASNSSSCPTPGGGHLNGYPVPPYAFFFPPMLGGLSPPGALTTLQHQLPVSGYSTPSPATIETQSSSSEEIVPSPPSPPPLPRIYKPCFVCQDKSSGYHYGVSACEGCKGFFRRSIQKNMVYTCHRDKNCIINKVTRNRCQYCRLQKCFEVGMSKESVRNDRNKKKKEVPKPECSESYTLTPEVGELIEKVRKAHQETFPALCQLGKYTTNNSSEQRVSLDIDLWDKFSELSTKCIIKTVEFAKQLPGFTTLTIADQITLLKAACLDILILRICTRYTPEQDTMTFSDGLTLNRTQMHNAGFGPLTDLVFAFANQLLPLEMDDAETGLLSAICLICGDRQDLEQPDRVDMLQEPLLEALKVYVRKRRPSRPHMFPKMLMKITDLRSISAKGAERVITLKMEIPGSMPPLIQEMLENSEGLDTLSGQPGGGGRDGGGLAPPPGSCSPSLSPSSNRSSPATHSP
# Summary of the method: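 Transient MRTU transfection of HepG2; 24 h compound treatment; TriZol RNA, oligo(dT) RT, PCR, FAM labelling, capillary electrophoresis. Bidirectional fit vs DMSO. Endogenous TF activity at DR5 RARE.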
# [9] = ATG_E_Box_CIS: Attagene CIS-FACTORIAL HepG2 Assay for human Enhancer Box (E-box) (AID 2282936); details: HepG2 E-box cis-reporter transcription, actives raise or lower the signal
# Summary of the method: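 Cells: HepG2 (human liver), transient MRTU transfection. Exposure 24 h. RNA → oligo(dT) RT → PCR → 6-FAM label → HpaI → CE. Activity fitted both directions relative to DMSO.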
# [10] = ATG_M_61_CIS: Attagene CIS-FACTORIAL HepG2 Assay for M61 Transcription Factor (Internal Marker) (AID 2282937); details: HepG2 Attagene CIS-FACTORIAL M61 internal marker reporter; actives raise or lower the signal
# Summary of the method: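 Readout: fluorescent reporter mRNA fragments resolved by capillary electrophoresis after RT-PCR. Transiently transfected human HepG2 cells carried MRTU constructs reporting endogenous TF activity; 24 h chemical exposure; gain or loss of signal fitted relative to DMSO.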
# [11] = ATG_EGR_CIS: Attagene CIS-FACTORIAL HepG2 Assay for human Early Growth Response 1 (EGR1) (AID 2282938); details: HepG2 Attagene CIS-FACTORIAL EGR reporter mRNA; actives raise or lower the signal
# Summary of the method: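 Read-out: fluorescent reporter-mRNA fragments resolved by capillary electrophoresis after RT-PCR, 24 h post-dose in transiently transfected HepG2. Endogenous transcription-factor activity reported via cis-element-regulated reporter units; gain or loss fitted relative to DMSO.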
# [12] = ATG_M_19_CIS: Attagene CIS-FACTORIAL HepG2 Assay for M19 Transcription Factor (Internal Marker) (AID 2282939); details: HepG2 Attagene CIS-FACTORIAL M19 internal marker reporter; actives raise or lower the signal
# Summary of the method: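 Chemical-treated HepG2 (24 h) with MRTU constructs; reporter transcripts detected by fluorescent RT-PCR fragment analysis on capillary electrophoresis. Internal background marker, DMSO as baseline.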
# [13] = ATG_ERE_CIS: Attagene CIS-FACTORIAL HepG2 Assay for Estrogen Response Element (ERE) (AID 2282940); details: HepG2 ERE cis-reporter, Attagene RNA transcript; actives raise or lower the signal
# Summary of the method: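 Human liver cells (HepG2) bearing transiently transfected, promoter-regulated reporter units were exposed 24 h. Reporter mRNA induction was detected by capillary electrophoresis of labelled RT-PCR products and fitted bidirectionally to DMSO.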
# [14] = ATG_Ets_CIS: Attagene CIS-FACTORIAL HepG2 Assay for human Erythroblast Transformation Specific (ETS) (AID 2282941); details: HepG2 ETS cis-reporter transcription, actives raise or lower the signal
# Summary of the method: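 After transient cis-reporter transfection, HepG2 cells receive test chemical for 24 h. Reporter mRNA levels, measured by RT-PCR and capillary electrophoresis fluorescence, are analysed bidirectionally relative to the DMSO baseline.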
# [15] = target: Hepatocyte nuclear factor 3-beta (Homo sapiens) (UniProt Q9Y261); assay: ATG_FoxA2_CIS: Attagene CIS-FACTORIAL HepG2 Assay for human Forkhead box A2 (FOXA2) (AID 2282942); details: HepG2 cis-reporter transcription factor activity, 24 h; actives raise or lower the signal
# Hepatocyte nuclear factor 3-beta (Homo sapiens), sequence (Q9Y261 whole entry, looked up): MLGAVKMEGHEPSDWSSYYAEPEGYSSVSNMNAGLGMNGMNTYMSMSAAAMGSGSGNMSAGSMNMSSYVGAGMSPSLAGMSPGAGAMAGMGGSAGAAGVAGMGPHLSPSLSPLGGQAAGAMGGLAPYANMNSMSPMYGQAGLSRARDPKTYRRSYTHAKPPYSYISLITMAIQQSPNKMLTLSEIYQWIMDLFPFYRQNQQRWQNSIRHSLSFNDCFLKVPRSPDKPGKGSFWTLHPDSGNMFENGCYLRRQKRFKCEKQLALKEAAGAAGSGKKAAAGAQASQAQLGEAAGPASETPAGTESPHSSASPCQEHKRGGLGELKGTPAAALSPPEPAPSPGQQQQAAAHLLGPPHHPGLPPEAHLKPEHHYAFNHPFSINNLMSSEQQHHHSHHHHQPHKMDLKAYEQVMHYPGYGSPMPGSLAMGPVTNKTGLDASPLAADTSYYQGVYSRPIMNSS
# Summary of the method: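 Readout: fluorescent reporter transcripts resolved by capillary electrophoresis after RT-PCR. Transiently transfected HepG2, 24 h compound exposure, endogenous TF activity at cis promoter elements. Gain or loss of signal fitted relative to DMSO.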
# [16] = ATG_FoxO_CIS: Attagene CIS-FACTORIAL HepG2 Assay for human Forkhead box O (FoxO) (AID 2282943); details: HepG2 Attagene cis-reporter, FoxO element, mRNA; actives raise or lower the signal
# Summary of the method: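 HepG2, transient MRTU transfection (cis element, endogenous TFs). Dose 24 h. TriZol RNA → oligo(dT) RT → PCR → 6-FAM primer extension → HpaI cut → CE. Gain/loss vs DMSO.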
# [17] = ATG_GATA_CIS: Attagene CIS-FACTORIAL HepG2 Assay for human GATA Binding Protein (AID 2282944); details: HepG2 GATA cis-element reporter, Attagene multiplex mRNA; actives raise or lower the signal
# Summary of the method: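 Transfected cis-reporter HepG2 cells were treated with chemicals for 24 hours. Total RNA was then converted to cDNA, amplified with reporter-specific primers and analysed by fluorescent capillary electrophoresis, using DMSO-treated wells as baseline.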
# [18] = ATG_GLI_CIS: Attagene CIS-FACTORIAL HepG2 Assay for human Zinc Finger Protein GLI1 (AID 2282945); details: HepG2, Attagene cis-factorial reporter mRNA, GLI element; actives raise or lower the signal
# Summary of the method: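 Bidirectional curve fits relative to DMSO, using reporter mRNA levels from RT-PCR plus capillary electrophoresis. Cells were HepG2 transiently carrying cis-regulated reporter constructs, harvested 24 h after dosing.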
# [19] = target: Transcription factor E2F1 (Homo sapiens) (UniProt Q01094); assay: ATG_E2F_CIS: Attagene CIS-FACTORIAL HepG2 Assay for human E2F Transcription Factor 1 (AID 2282935); details: HepG2 Attagene cis-reporter, E2F reporter RNA transcripts; actives raise or lower the signal
# Transcription factor E2F1 (Homo sapiens), sequence (Q01094 whole entry, looked up): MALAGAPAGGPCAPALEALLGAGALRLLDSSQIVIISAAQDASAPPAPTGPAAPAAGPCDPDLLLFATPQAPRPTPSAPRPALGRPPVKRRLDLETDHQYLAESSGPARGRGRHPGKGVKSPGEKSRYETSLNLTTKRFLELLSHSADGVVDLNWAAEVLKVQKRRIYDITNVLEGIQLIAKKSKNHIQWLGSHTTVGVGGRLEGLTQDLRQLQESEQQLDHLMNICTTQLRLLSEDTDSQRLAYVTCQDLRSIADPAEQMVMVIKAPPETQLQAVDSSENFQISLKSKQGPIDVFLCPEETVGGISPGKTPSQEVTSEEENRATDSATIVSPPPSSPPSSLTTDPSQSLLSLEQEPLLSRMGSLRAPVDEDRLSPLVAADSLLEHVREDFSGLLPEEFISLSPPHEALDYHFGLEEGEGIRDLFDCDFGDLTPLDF
# Summary of the method: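 Cis-element reporter mRNA induction in transiently transfected HepG2, 24 h exposure. Activity fitted in both directions relative to DMSO negative control.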
# [20] = ATG_DR4_LXR_CIS: Attagene CIS-FACTORIAL HepG2 Assay for human Liver X Receptor (LXR), DR4 submotif (AID 2282929); details: HepG2 Attagene DR4 cis-reporter, mRNA transcription; actives raise or lower the signal
# Summary of the method: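 Readout: reporter transcript fluorescence after RT-PCR and capillary electrophoresis, fitted bidirectionally against DMSO controls. Human HepG2 liver cells carried transiently transfected multiplexed reporter constructs; endogenous transcription factor activity measured 24 h post-dosing.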
smiles,measurement,setting,value
O=[N+]([O-])c1cc(C(F)(F)F)c(Cl)c([N+](=O)[O-])c1Nc1ncc(C(F)(F)F)cc1Cl,outcome,[1],inactive
same,AC50,[2],7.85 µM (active)
same,outcome,[2],inactive
same,outcome,[3],inactive
same,AC50,[4],19.1 µM (active)
same,outcome,[4],inactive
same,AC50,[5],2.7 µM (active)
same,outcome,[5],inactive
same,outcome,[6],inactive
same,AC50,[7],2.63 µM (active)
same,outcome,[7],inactive
same,outcome,[8],inactive
same,AC50,[9],15.2 µM (active)
same,outcome,[9],inactive
same,outcome,[10],inactive
same,outcome,[11],inactive
same,outcome,[12],inactive
same,outcome,[13],inactive
same,outcome,[14],inactive
same,AC50,[15],20 µM (active)
same,outcome,[15],inactive
same,outcome,[16],inactive
same,outcome,[17],inactive
same,outcome,[18],inactive
CN(C)[C@@H]1C(=O)C(C(N)=O)=C(O)[C@@]2(O)C(=O)C3=C(O)c4c(O)cccc4[C@@](C)(O)[C@H]3[C@H](O)[C@@H]12,outcome,[1],inactive
same,outcome,[2],inactive
same,outcome,[3],inactive
same,AC50,[4],66.3 µM (active) and 37.9 µM (active)
same,outcome,[4],inactive
same,outcome,[5],inactive
same,outcome,[6],inactive
same,AC50,[7],71.1 µM (active)
same,outcome,[7],inactive
same,outcome,[19],inactive
same,outcome,[9],inactive
same,outcome,[10],inactive
same,outcome,[11],inactive
same,outcome,[12],inactive
same,outcome,[14],inactive
same,outcome,[15],inactive
same,outcome,[16],inactive
same,outcome,[17],inactive
same,outcome,[18],inactive
CCCCSP(=O)(SCCCC)SCCCC,outcome,[1],inactive
same,outcome,[2],inactive
same,AC50,[3],39.3 µM (active)
same,AC50,[20],72.9 µM (active)
same,outcome,[4],inactive
same,AC50,[5],70.1 µM (active)
same,outcome,[6],inactive
same,AC50,[7],40.1 µM (active)
same,outcome,[8],inactive
same,AC50,[19],58.3 µM (active)
same,AC50,[9],56.5 µM (active)
same,outcome,[10],inactive
same,outcome,[11],inactive
same,outcome,[12],inactive
same,outcome,[14],inactive
same,outcome,[15],inactive
same,outcome,[16],inactive
same,AC50,[17],81.2 µM (active)
same,AC50,[18],79.8 µM (active)
